{
  "source": "the OligoGym collection",
  "data": [
    {"target": "CTSH", "assay": "pooled miR-30 sensor sort-seq; sequence = guide strand", "conditions": "shRNA", "values": [
      {"sequence": "TACATCCTTGACAAAGCCGATG", "sensor-assay potency score (higher = more potent)": -1.28},
      {"sequence": "TATATGTGGAAAGTAGCCCTTC", "sensor-assay potency score (higher = more potent)": 0.309},
      {"sequence": "TCTATACATCATGAAGTCCTGA", "sensor-assay potency score (higher = more potent)": 0.44},
      {"sequence": "TGCTTAGACATCCATGACTTGA", "sensor-assay potency score (higher = more potent)": -1.27},
      {"sequence": "AAGGACAGCATCTTTCCGGTTG", "sensor-assay potency score (higher = more potent)": 0.018},
      {"sequence": "TTATCTGGAGTTTTATGGCAGG", "sensor-assay potency score (higher = more potent)": -0.729},
      {"sequence": "TTCAGTGCCATTTTAAATGTGT", "sensor-assay potency score (higher = more potent)": 0.219},
      {"sequence": "TTATCTTCCTCCAGTTGCTGGC", "sensor-assay potency score (higher = more potent)": -0.0224},
      {"sequence": "TACTGTAGGTCTTACGGTGCTT", "sensor-assay potency score (higher = more potent)": -0.0767},
      {"sequence": "TTAGACATCCATGACTTGAAGT", "sensor-assay potency score (higher = more potent)": -0.899},
      {"sequence": "TGTGATGTTGGCTACATCCTTG", "sensor-assay potency score (higher = more potent)": -0.0306}
    ]},
    {"target": "CUZD1", "assay": "pooled miR-30 sensor sort-seq; sequence = guide strand", "conditions": "shRNA", "values": [
      {"sequence": "TTTGCTTATAATAACTCTCATC", "sensor-assay potency score (higher = more potent)": -0.82},
      {"sequence": "TTTAGTTGCAAGTTATTCCCAT", "sensor-assay potency score (higher = more potent)": 0.389},
      {"sequence": "TTGATTAGGTCGTAGGTTGGAG", "sensor-assay potency score (higher = more potent)": 0.0207},
      {"sequence": "TTCTGATTGTACCACATCCATT", "sensor-assay potency score (higher = more potent)": -1.82},
      {"sequence": "TATATGAAGAAATGTCTCGTTT", "sensor-assay potency score (higher = more potent)": -0.417},
      {"sequence": "TTTGTATTACATCATCTTCTGT", "sensor-assay potency score (higher = more potent)": -0.716},
      {"sequence": "TTACACTGCAGATACACAGAGC", "sensor-assay potency score (higher = more potent)": -0.444},
      {"sequence": "TTGAAGTTTAGTTTTATCTTGT", "sensor-assay potency score (higher = more potent)": 0.539},
      {"sequence": "TTTGACTTTGTATTACATCATC", "sensor-assay potency score (higher = more potent)": -1.5},
      {"sequence": "TTGTATTACATCATCTTCTGTT", "sensor-assay potency score (higher = more potent)": 0.486},
      {"sequence": "TATCTTGTAATCTTTCTCCACT", "sensor-assay potency score (higher = more potent)": -0.514},
      {"sequence": "AAATACAGGAACATAGTCGTTT", "sensor-assay potency score (higher = more potent)": 0.0357}
    ]}
  ]
}
